Laboratory results published in PubChem BioAssay AID1159580 (chemical genetic matrix, 2015).
Where “and” joins values, the source holds several entries; their conditions need not be identical. Equal values may be shown once. The whole screen tested about 5,500 compounds, of which about 2,000 (36%) were called active. Another 18% or so got no clear call; they are omitted. Rule as the data show it: active = normalized growth mostly below about 0.91 (no sharp cut-off); inconclusive = no clear call, values can overlap the other calls; inactive = mostly above about 0.92. The list shows a part of the results.

Test: chemical genetic growth profiling, strain panel (AID 1159580);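 also: tested at 20 µM; growth read once vehicle control cultures reached saturation at 30 °C; 1 = growth at the plate median or of vehicle wells; lower values mean less growth of the strain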
Details: S. cerevisiae deletion strains, growth OD

Measured: normalized growth

Cc1c(C(N)=O)cc([N+](=O)[O-])cc1[N+](=O)[O-]
inactive: locus YAL021C, strain ccr4, hits give low values 0.995 | locus YAL026C, strain drs2, hits give low values 1.04 | locus YAL030W, strain snc1, hits give low values 1.01 | locus YBL061C, strain skt5, hits give low values 1.02 | locus YBR009C, strain hhf1, hits give low values 1.08 | locus YBR021W, strain FUR4, hits give low values 0.969 | locus YBR023C, strain chs3, hits give low values 1.03 | locus YBR171W, strain sec66, hits give low values 1.01 | locus YBR229C, strain ROT2, hits give low values 0.986 | locus YBR231C, strain swc5, hits give low values 0.996 | locus YBR279W, strain paf1, hits give low values 1.02 | locus YCL011C, strain gbp2, hits give low values 1.03 | locus YCL016C, strain dcc1, hits give low values 1.04 | locus YCL029C, strain bik1, hits give low values 0.977 | locus YCL061C, strain MRC1, hits give low values 1.03 | locus YCL069W, strain vba3, hits give low values 1.02 | locus YCR088W, strain abp1, hits give low values 1.01 | locus YDL005C, strain med2, hits give low values 1.02 | locus YDL035C, strain GPR1, hits give low values 0.994 | locus YDL040C, strain nat1, hits give low values 1.02 | locus YDL074C, strain BRE1, hits give low values 1.01 | locus YDL101C, strain DUN1, hits give low values 0.99 | locus YDL134C, strain PPH21, hits give low values 0.97 | locus YDL185W, strain tfp1, hits give low values 0.967 | locus YDL192W, strain arf1, hits give low values 0.966 | locus YDR001C, strain nth1, hits give low values 1.01 | locus YDR069C, strain doa4, hits give low values 0.997 | locus YDR101C, strain arx1, hits give low values 1 | locus YDR137W, strain rgp1, hits give low values 1.04 | locus YDR150W, strain NUM1, hits give low values 0.99 | locus YDR159W, strain sac3, hits give low values 0.991 | locus YDR162C, strain NBP2, hits give low values 0.994 | locus YDR195W, strain ref2 1.02 | locus YDR297W, strain sur2, hits give low values 1.01 | locus YDR318W, strain mcm21, hits give low values 0.983 | locus YDR334W, strain swr1, hits give low values 1.02 | locus YDR335W, strain msn5, hits give low values 1.03 | locus YDR388W, hits give low values 0.982 | locus YDR392W, strain spt3, hits give low values 1 | locus YDR502C, strain sam2, hits give low values 1 | locus YEL003W, strain gim4, hits give low values 1.03 | locus YEL037C, strain rad23, hits give low values 1.02 | locus YEL061C, strain CIN8 (second series), hits give low values 1.02 | locus YEL061C, strain CIN8, hits give low values 0.99 | locus YER015W, strain faa2, hits give low values 1.01 | locus YER016W, strain bim1, hits give low values 1.01 | locus YER110C, hits give low values 0.965 | locus YER111C, strain swi4, hits give low values 1.02 | locus YER155C, strain BEM2 (second series), hits give low values 0.978 | locus YER155C, strain BEM2, hits give low values 0.987 | locus YER167W, strain BCK2, hits give low values 0.99 | locus YFR010W, strain ubp6, hits give low values 1.03 | locus YGL078C, strain dbp3, hits give low values 0.98 | locus YGL086W, strain mad1, hits give low values 0.994 | locus YGL167C, strain pmr1, hits give low values 1.03 | locus YGL173C, strain kem1, hits give low values 1.01 | locus YGL227W, strain vid30, hits give low values 1.01 | locus YGL240W, strain doc1, hits give low values 1 | locus YGL248W, strain PDE1, hits give low values 1 | locus YGL253W, strain hxk2, hits give low values 1.02 | locus YGR078C, strain PAC10, hits give low values 1 | locus YGR135W, strain pre9, hits give low values 0.977 | locus YGR252W, strain gcn5, hits give low values 0.945 | locus YHR013C, strain ard1, hits give low values 1.07 | locus YHR027C, strain rpn1, hits give low values 1.02 | locus YHR030C, strain SLT2, hits give low values 0.98 and 1.04 | locus YHR079C, strain IRE1 (second series), hits give low values 0.984 | locus YHR079C, strain IRE1, hits give low values 1.04 | locus YHR094C, strain hxt1, hits give low values 0.977 | locus YHR129C, strain ARP1, hits give low values 0.993 | locus YHR142W, strain chs7, hits give low values 1.02 | locus YHR200W, strain rpn10, hits give low values 0.98 | locus YIL066C, strain RNR3, hits give low values 0.988 | locus YIL073C, strain SPO22, hits give low values 0.95 | locus YIL125W, strain kgd1, hits give low values 0.99 | locus YIR030C, strain dcg1, hits give low values 0.984 | locus YJL092W, strain hpr5, hits give low values 1.02 | locus YJL095W, strain BCK1 (second series), hits give low values 1.04 | locus YJL095W, strain BCK1, hits give low values 1.02 and 1.05 | locus YJL115W, strain asf1, hits give low values 1.03 | locus YJL129C, strain trk1, hits give low values 1.05 | locus YJL134W, strain LCB3, hits give low values 0.991 | locus YJL154C, strain vps35, hits give low values 1.01 | locus YJL164C, strain tpk1, hits give low values 1.06 | locus YJL166W, strain qcr8, hits give low values 1.02 | locus YJL168C, strain set2, hits give low values 0.979 | locus YJL187C, strain SWE1 (second series), hits give low values 0.999 | locus YJL187C, strain SWE1, hits give low values 1.01 | locus YJR043C, strain POL32, hits give low values 1.02
